The list is not random: actives were taken first. Their share in the collection is about 3.1%.
EP2 antag – inhibitors of human EP2 prostaglandin E2 receptor; C6 glioma cells expressing human EP2, cAMP TR-FRET; cells stimulated with saturating PGE2; inhibition, % at 25 µM; AID 1422; hit rate 0.52% among 260,000;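 active = percent inhibition above 40 after rounding to a whole number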;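 note: rat C6 glioma host cells with rolipram phosphodiesterase inhibitor present; the protocol text gives 20 µM as final concentration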
Target sequence (P43116 whole entry, looked up): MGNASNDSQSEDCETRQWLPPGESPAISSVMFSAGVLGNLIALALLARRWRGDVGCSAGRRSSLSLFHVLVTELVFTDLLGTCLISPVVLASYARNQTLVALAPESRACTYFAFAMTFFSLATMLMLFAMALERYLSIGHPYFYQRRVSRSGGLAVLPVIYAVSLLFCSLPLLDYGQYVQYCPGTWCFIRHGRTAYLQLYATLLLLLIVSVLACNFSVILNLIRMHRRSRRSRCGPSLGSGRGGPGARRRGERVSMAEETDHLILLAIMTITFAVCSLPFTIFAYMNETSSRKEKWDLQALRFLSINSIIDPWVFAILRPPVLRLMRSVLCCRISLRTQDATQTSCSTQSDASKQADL
S1P3 antagonist – antagonists of human S1P3 receptor; Q99500; CHO S1P3 NFAT-BLA reporter, FRET fluorescence, antagonist mode; inhibition, % at 4.98 µM; hit rate 0.27% among 170,000;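 active = inhibition above the plate cutoff, the mean inhibition of test wells on that plate plus 3 SD, cut at about 28% in these data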;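 note: cells challenged with S1P at its EC80 of 0.8 µM; blue over green emission ratio from cleaved BLA substrate after 4 h stimulation; 0% = S1P-stimulated wells and 100% = unstimulated DMSO-only wells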
Target sequence (Q99500 whole entry, looked up): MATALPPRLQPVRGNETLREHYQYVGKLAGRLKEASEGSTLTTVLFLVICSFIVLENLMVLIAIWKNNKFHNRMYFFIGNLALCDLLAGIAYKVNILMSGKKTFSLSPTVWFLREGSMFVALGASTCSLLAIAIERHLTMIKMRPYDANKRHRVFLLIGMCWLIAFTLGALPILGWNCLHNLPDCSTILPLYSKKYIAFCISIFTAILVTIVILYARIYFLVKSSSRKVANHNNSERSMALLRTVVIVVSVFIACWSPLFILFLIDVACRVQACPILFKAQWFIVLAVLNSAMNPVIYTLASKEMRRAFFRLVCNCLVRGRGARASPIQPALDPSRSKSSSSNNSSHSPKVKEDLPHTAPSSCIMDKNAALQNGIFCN
EP2 mod – EP2 receptor (human) modulation | EP2-expressing cells, cAMP HTRF FRET, PGE2 co-stimulation | P43116 | hit rate 0.83% among 260,000 | induction, % at 25 µM;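 active = compounds whose cAMP rise, as percent of the full-agonist control response, exceeds 60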;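 note: rat C6 glioma line stably carrying human EP2 under a CMV promoter; the protocol text gives 20 µM as final concentration; 100% = response of wells given 1 µM PGE2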
KCC2 mod – modulators of human KCC2 chloride dependent transport; hit rate 2.2% among 190,000; Q9H2X9; B-score of Tl+ flux slope (higher = more flux/activation; lower = inhibition) at 10 µM; KCC2 cells, thallium flux FluoZin-2 fluorescence; AID 1456;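 active = thallium flux slope and its plate-corrected score both differing from the plate sample mean at a set confidence after two filtering rounds, in either direction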;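 note: slope of fluorescence scaled to starting intensity during 10 to 20 s after thallium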
KCC2 sec1 – KCC2 (human) modulation, secondary assay; HEK293-KCC2, thallium flux, FluoZin2 fluorescence; hits give high values; hit rate 15% among 3,700; normalised thallium flux (F/F0 slope) at 10 µM; shares compounds with KCC2 mod;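 active = thallium flux slope above the same plate's solvent-only control mean plus 3 SD; inconclusive = the two replicate wells disagree; inactive = no significant difference from solvent-only control wells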
KCC2 bumet counter – bumetanide-insensitive thallium flux in KCC2 cells with ouabain, counter-screen. hit rate 49% among 3,700. normalized thallium flux at 10 µM. AID 1714. HEK293-KCC2 + bumetanide/ouabain, thallium flux FluoZin2; hits give high values. shares compounds with KCC2 mod;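 active = thallium entry rate above the same plate's blocked-transporter control wells by more than 3 SD; inconclusive = the two repeat wells disagree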;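 note: raw slope of fluorescence over initial fluorescence between 10 and 20 s after thallium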
KCC2 secondary2 – confirmation of human KCC2 transport modulators. hit rate 23% among 3,700. shares compounds with KCC2 mod. HEK293-KCC2, thallium flux FluoZin2 fluorescence; actives lie on both sides; F/F0 rise rate, 10–20 s post-thallium. AID 1715. normalized thallium flux at 10 µM;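 active = thallium flux slope more than 3 SD above or below the plate's solvent-only control mean, mostly below; inconclusive = the two repeat wells disagreed; inactive = no significant shift from solvent-only controls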;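 note: raw slope with 0.1% DMSO as baseline and bumetanide as block control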
HEK293 Tl flux – counter-screen for KCC2 modulators: effect in parental HEK293 cells | shares compounds with KCC2 mod | thallium flux FluoZin2, ouabain; baseline-ratio fluorescence slope, 10–20 s after thallium | thallium flux rate (normalised fluorescence) at 10 µM | hit rate 46% among 3,700;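 active = thallium flux rate significantly above the same plate's solvent-only control wells, beyond their mean plus 3 SD; inconclusive = the two replicate wells gave conflicting results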
KCC2 retest ouab – modulates human KCC2 on retest with ouabain; shares compounds with KCC2 mod; HEK293-KCC2, thallium flux FluoZin2 fluorescence; bidirectional: low = inhibitor, high = activator; raw Tl+ flux slope (below DMSO = inhibition, above = activation) at 10 µM; hit rate 48% among 3,700; AID 1717;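 active = thallium flux slope beyond 3 SD from same-plate DMSO control mean in most replicates, usually higher, sometimes lower; inconclusive = repeat tests gave conflicting results; inactive = no significant difference from controls in most replicates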;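 note: slope of initial-normalized fluorescence between seconds 10 and 20 after thallium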
HEK293 Tl flux2 – acts in parental HEK cells, second KCC2 counter-screen; hit rate 33% among 3,700; shares compounds with KCC2 mod; HEK293 parental, thallium flux FluoZin-2 fluorescence slope; thallium flux slope at 10 µM;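 active = thallium flux slope above the same plate's solvent-control mean plus 3 SD in both duplicate wells; inconclusive = duplicate wells that disagreed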;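 note: run without ouabain in cells lacking the KCC2 cotransporter; slope of fluorescence scaled to its starting value between 10 and 20 s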
* = called active by the depositor; ? = inconclusive; · = no result given.

SMILES | EP2 antag | S1P3 antagonist | EP2 mod | KCC2 mod | KCC2 sec1 | KCC2 bumet counter | KCC2 secondary2 | HEK293 Tl flux | KCC2 retest ouab | HEK293 Tl flux2
c1ccc(N2CCN(c3ccccc3)C2c2cccs2)cc1 | 3.5 | -43.7 | 44.4 | -5.46* | 0.0091 | 0.00517 | 0.029 | 0.00756 | 0.0219 | 0.0106
O=C(Nc1cccnc1)c1ccc(COc2cc(Cl)ccc2Cl)o1 | 27.0 | · | -31.8 | -5.17* | 0.00632 | 0.00506 | ? | 0.0081 | 0.0158* | 0.00985
COc1ccc(OC)c2sc(NNC(=O)C3COc4ccccc4O3)nc12 (configuration not stated) | 4.8 | 9.8 | -56.1 | · | · | · | · | · | · | ·
CC1CN(S(=O)(=O)c2ccc(NC(=O)CCN3C(=O)c4ccccc4C3=O)cc2)CC(C)O1 (configuration not stated) | · | -27.0 | -13.4 | -3.86* | 0.0156 | 0.00447 | 0.0294 | 0.0074 | 0.0165 | 0.0107
O=C(Cn1cnc2c(nnn2Cc2ccc(F)cc2)c1=O)NCc1ccco1 | 10.2 | -16.7 | -1.6 | -4.53* | 0.00686 | 0.00483 | 0.0236* | 0.00745 | 0.0166* | 0.0105
Cc1ccccc1C(=O)NC(=S)Nc1ccccc1N1CCCC1 | 10.9 | -13.3 | 18.3 | 11.3* | 0.00676 | 0.0248* | 0.0314 | 0.0263* | 0.0296* | 0.0152*
Fc1ccc(/C=N/NC(=S)Nc2ccc(Cl)cc2Cl)cc1 | 9.8 | 0.8 | 8.8 | 7.56* | 0.00991 | 0.0179* | 0.0299 | 0.0117* | 0.0287* | ?
Cc1cc(-c2ccccc2)nc(N2CCC(C(=O)NCc3cccs3)CC2)n1 | 10.0 | · | 7.2 | · | · | · | · | · | · | ·
O=C(NCc1ccccc1)c1nc2c(nnn2Cc2cccc(Cl)c2)c(=O)[nH]1 | -0.7 | · | 28.2 | -5.13* | 0.00596 | 0.00553 | 0.0236* | 0.00625* | 0.013* | ?
CCCS(=O)(=O)N1CCC(c2nc3c(nnn3Cc3ccc(C)cc3)c(=O)[nH]2)CC1 | 9.7 | · | 28.1 | · | · | · | · | · | · | ·
O=C(CSc1nnnn1Cc1ccccc1)c1ccccc1 | 8.7 | -24.9 | 1.6 | -3.24* | 0.00685 | 0.00561 | 0.0274 | 0.00689 | ? | 0.00901
COc1ccc(C(Nc2ccccn2)c2c(NC(=O)c3ccco3)sc(C)c2C)cc1 (configuration not stated) | 7.1 | -7.3 | -0.9 | -0.363 | · | · | · | · | · | ·
COc1ccc(O)c(C(=O)CC(=O)c2ccc(F)cc2)c1 | 16.7 | 20.0 | 16.9 | 23.4* | ? | 0.0698* | 0.0353 | ? | 0.0543* | ?
Cn1cnc([N+](=O)[O-])c1NCc1ccccc1 | 10.3 | -13.3 | 0.5 | -3.96* | 0.00588 | 0.00483 | 0.0238* | 0.00781 | ? | 0.0103
Oc1ccc(Cl)c2cccnc12 | 8.5 | · | -4.0 | · | · | · | · | · | · | ·
O=C(CCc1nnc(COc2ccccc2)o1)NCc1ccccc1C(F)(F)F | 14.0 | 4.8 | -15.3 | -3.19* | 0.00739 | 0.00627 | 0.0359 | 0.00389 | 0.0167* | 0.0109
COc1ccc(NC(=O)C2CCN(S(=O)(=O)c3ccc(OC)c(C)c3)CC2)c(OC)c1 | 10.7 | · | -90.8 | · | · | · | · | · | · | ·
Cc1occc1-c1nn(CC(=O)N2CCCC2)c(=O)o1 | 6.5 | · | 12.4 | · | · | · | · | · | · | ·
COc1ccc(/C=C/C(=O)NC(=S)N2CCN(c3ccccn3)CC2)cc1 | 7.1 | -0.5 | -42.1 | 5.9* | 0.00535 | 0.0238* | 0.0319 | 0.0126* | ? | 0.0149*
CSc1nc(NN)c2c3c(sc2n1)CCCC3 | 19.2 | · | -75.7 | · | · | · | · | · | · | ·
O=C1NC(=S)N/C1=C\c1ccc(Oc2ccc(C(F)(F)F)cc2[N+](=O)[O-])c(Cl)c1 | 7.6 | -11.0 | 27.5 | 0.731 | · | · | · | · | · | ·
CC(C)OC(=O)c1cc2c(ccn2C)n1CC(=O)N1CCC(Cc2ccccc2)CC1 | 13.0 | · | 19.4 | -5.67* | 0.00637 | 0.00416 | 0.0244* | ? | 0.0138* | 0.00994
Oc1ccc(-c2n[nH]c(=S)n2Cc2ccccc2)cc1 | 10.2 | -42.3 | 26.8 | 0.439 | · | · | · | · | · | ·
Cc1ccc2oc(=O)n(CC(=O)NCCCN3CC(C)CC(C)C3)c2c1 (configuration not stated) | 12.2 | · | -44.2 | · | · | · | · | · | · | ·
S=c1nc(-c2ccccc2)[nH]c2ccc(Br)cc12 | 15.0 | -10.9 | -1.6 | 107* | 0.0253* | 0.116* | 0.0993* | 0.108* | 0.108* | 0.0957*
SMILES | EP2 antag | S1P3 antagonist | EP2 mod | KCC2 mod | KCC2 sec1 | KCC2 bumet counter | KCC2 secondary2 | HEK293 Tl flux | KCC2 retest ouab | HEK293 Tl flux2
CCC(c1nnnn1C1CCCC1)N(CCCO)Cc1cc2cc(C)ccc2[nH]c1=O (configuration not stated) | 7.2 | · | -11.2 | · | · | · | · | · | · | ·
CCn1cc(S(=O)(=O)N2CCCc3cc(OC)ccc32)cn1 | 4.1 | · | -78.2 | · | · | · | · | · | · | ·
CN(c1ccccc1)c1ccc(/C=C(\C#N)c2nnc3n2CCCCC3)cc1[N+](=O)[O-] | 5.3 | 16.2 | -14.5 | -0.418 | · | · | · | · | · | ·
COc1cc(OC)cc(C(C(=O)NCc2ccccc2)N(Cc2ccco2)C(=O)c2ccno2)c1 (configuration not stated) | 12.6 | -15.5 | 1.4 | -2.85* | 0.00665 | 0.00388 | 0.032 | 0.00692 | 0.0188 | 0.0111
CC(=O)NC(C)C(=O)OCC(=O)c1ccc(Cl)s1 (configuration not stated) | 7.7 | -23.7 | 5.9 | 0.0249 | · | · | · | · | · | ·
Cc1sc2nc(C(C)C)nc(SCC(=O)O)c2c1C | 9.9 | · | 20.6 | · | · | · | · | · | · | ·
CCOc1ccc2nc(NC(=O)c3ccccn3)sc2c1 | 1.3 | -1.4 | -16.9 | 6.41* | ? | 0.0278* | 0.0281 | 0.0134* | 0.0302* | ?
CN1CCN(CCCNN)CC1 | 11.1 | · | 7.3 | · | · | · | · | · | · | ·
COCCNC(=S)N/N=C(\C)c1ccc(Cl)c(Cl)c1 | 8.0 | 0.7 | 5.6 | 6.62* | ? | 0.0319* | 0.0355 | ? | 0.0295* | ?
O=C(COC(=O)c1cccnc1Cl)Nc1nc(-c2ccccc2)cs1 | 25.2 | 10.4 | -10.5 | -5.34* | 0.0056* | 0.00626 | 0.0286 | 0.00677 | 0.0409* | 0.00997
O=C1CCCC(=NCc2ccco2)C1 | 8.8 | · | 29.3 | · | · | · | · | · | · | ·
O=C(N/N=C/c1ccc([N+](=O)[O-])s1)c1ccccc1 | 2.4 | -19.7 | -57.8 | 6.36* | 0.0106 | 0.0172* | 0.0349 | ? | 0.0278* | ?
O=C(NNC(=O)c1ccc(Cl)cc1Cl)c1csc(-c2cccnc2)n1 | 6.9 | -1.7 | -13.6 | 8.13* | 0.00587 | 0.0179* | 0.033 | 0.0153* | ? | 0.0183*
N#CCCCSc1ncccc1-c1nc2ccccc2[nH]1 | 11.2 | 5.4 | -36.5 | 0.436 | 0.00789 | 0.00606 | 0.0269 | 0.00663 | 0.0203 | 0.00858
CCC(C)(C)n1nnnc1C(C(C)C)N(Cc1ccco1)Cc1cc2cccc(C)c2[nH]c1=O (configuration not stated) | 8.2 | · | 57.3 | · | · | · | · | · | · | ·

Screens from PubChem BioAssay.
